# High-throughput results: PubChem BioAssay, National Center for Advancing Translational Sciences (NCATS)
# In the library only some 10% were active in any assay of this set; here they are far more common.
# SARS PLP yeast: qHTS of Yeast-based Assay for SARS-CoV PLP. Potency, µM (doses to about 32.9 µM), for inactives: at the highest dose activity, positive = growth rescue, most hits filed as activators. actives 0.19% (n = 330,000). AID 485353, 2010. S. cerevisiae expressing SARS-CoV PLpro, growth rescue; calls by dose curve; note: 0% is about no effect; nearly all actives have a fitted effect of over 55% in size
# NS1 function inh: qHTS Assay for Inhibitors of Influenza NS1 Protein Function | Potency, µM (highest dose often 46.1 µM), for inactives: at the top dose activity, positive = more growth | actives 0.4% (n = 270,000); calls by dose curve; note: actives are rising curves; nearly all actives have a fitted effect of over 50% in size
#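 S. cerevisiae expressing influenza A NS1, grown in glucose, washed, then diluted 1:100 into pH 6.0 -URA galactose medium with 23 nl compound. Growth recovery read as OD600; NS1-free strain serves as control.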
# Pf growth 48h: Primary qHTS for delayed death inhibitors of the malarial parasite plastid, 48 hour incubation | P. falciparum luciferase growth in erythrocytes, 48 h | actives 5.9% (n = 310,000) | AID 504832, 2011 | Potency, µM (highest dose often 28.7 µM), inactives show top-dose activity change, negative = inhibition, usual class: inhibitors; note: % is set by controls: 0 for no effect and ±100 for the full control effect
#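 Luciferase-expressing P. falciparum in infected erythrocytes (2% hematocrit, 0.1% parasitemia final) in RPMI 1640/0.5% Albumax were exposed to compound for 48 hours at 37 C, 5% CO2; growth read as luminescence.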
# Pf growth 96h: Primary qHTS for delayed death inhibitors of the malarial parasite plastid, 96 hour incubation; actives 6.9% (n = 320,000); P. falciparum luciferase reporter growth, 96 h; Potency, µM (doses to about 28.7 µM), without a hit: top-dose activity change, negative = inhibition, hits mostly inhibitors; AID 504834, 2011; note: % is set by controls: 0 for no effect and ±100 for the full control effect
#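 Two parasite generations (96 h, 37 C, 5% CO2) of compound exposure in infected erythrocytes (0.05% parasitemia, 2% hematocrit). Luciferase-reporter P. falciparum; decreased luminescence indicates inhibited growth, aimed at apicoplast-acting delayed death.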
# Active calls of the source: *; ? = inconclusive; · = no result shown; [ ] = another dose, or the depositor's remark. Unless noted, calls come from the whole dose curve; as a rule, active = well fitted inhibition curve with a large enough effect; inconclusive = small, poorly fitted or top-dose-only effect, or another doubt; inactive = no such curve, though single readings can be large or run the other way. Potency is the fitted concentration of half-maximal effect.
SMILES,SARS PLP yeast,NS1 function inh,Pf growth 48h,Pf growth 96h
O=C(NCC1CCCO1)C(=Cc1cccc([N+](=O)[O-])c1)C(=O)NCC1CCCO1 (stereo unspecified),-3%,-3%,?,13µM*
CCOc1ccc(OCC)c(NC(=O)CSc2nc3c(c(=O)n(C)c(=O)n3C)n2C)c1,-6%,-7%,8%,·
CC(=O)c1ccc(NC(=O)CSc2nnc(C3CC3)n2C2CC2)cc1,2%,·,·,·
CCOc1ccc(S(=O)(=O)N(C)c2ccc(OCC(=O)NCCc3ccc(OC)cc3)cc2)cc1,1%,-6%,93%,3.3µM*
CCCC[C@@H](CNC)NC[C@H](NCCCCC1CCCCC1)C(C)C,0%,-4%,?,1.7µM*
COC(=O)[C@]1(CC(C)C)N[C@H](c2ccc(-c3ccc4c(c3)OCO4)cc2)[C@@H]2C(=O)N(C)C(=O)[C@@H]21,2%,·,?,13µM*
COc1ccc(/C(O)=C2\C(=O)C(=O)N(Cc3ccco3)C2c2cc(OC)ccc2OC)cc1 (stereo unspecified),1%,5%,?,33%
O=C(NCCCC1CCCC1)C1CCC(=O)N(Cc2cccc(C(F)(F)F)c2)C1 (stereo unspecified),-5%,-27%,3%,12µM*
Cc1cc[n+]2c3c(cccc13)CCC2,6%,-1%,3.7µM*,·
Cc1ccnc2c1ccc1c(C)ccnc12,0%,·,2.6µM*,4.7µM*
O=C(CNC(=O)c1ccc(Cl)cc1)NNc1c(F)c(F)cc(F)c1F,-5%,·,·,·
Cc1cccc(N(CC(=O)NC2CCCCC2)C(=O)CCC(=O)Nc2nccs2)c1,0%,8%,?,-1%
COc1ccc(C2c3[nH]c4ccccc4c3C[C@H]3C(=O)N(c4ccccc4C(=O)N4CCC[C@@H]4C(=O)O)C(=O)N23)cc1 (stereo partly specified),1%,·,12µM*,?
CCn1c(C)cc2c(c1=O)C(c1ccccc1)C(C(=O)OC)=C(N)O2 (stereo unspecified),4%,3%,3%,278%
O=C(O)/C=C/c1cccc(NC(=O)c2ccccc2)c1,-2%,1%,-7%,54%
Nc1nnc(SCC(=O)Nc2sc3c(c2C(=O)c2ccccc2)CCCC3)s1,-13%,7%,-18%,?
CCn1cc(CNC(=O)C2CCC(=O)N(Cc3ccc(Cl)cc3)C2)cn1 (stereo unspecified),-3%,-15%,-18%,?
Cn1c(=O)c2c(Nc3ccc(F)cc3)cc(=O)n(-c3ccccc3)c2n(C)c1=O,0%,4%,2.3µM*,?
COc1ccc(NC(=O)C(C)N2C(=O)c3ccccc3C2=O)cc1S(=O)(=O)N1CCOCC1 (stereo unspecified),0%,·,?,-16%
CC(=O)c1ccc(N2CCN(CC(=O)N(C3CC3)C3CCS(=O)(=O)C3)CC2)c(F)c1 (stereo unspecified),-13%,·,-5%,-21%
COc1ccccc1NC(=O)c1ccc(S(=O)(=O)N2CCCC(C)C2)cc1 (stereo unspecified),-14%,-3%,-17%,20%
COC(=O)c1c(NC(=O)CSc2nc3ccccc3c(=O)n2-c2ccccc2)sc(C)c1C,1%,9%,?,9.3µM*
Cc1cccc(N2CCN(C3=NC(=O)/C(=C\c4cn[nH]c4-c4ccccc4)S3)CC2)c1,-17%,12%,5.2µM*,12µM*
Cn1c(SCC(=O)N2CCCCCC2)nc2c(c1=O)SCC2,0%,-1%,-26%,4.7µM*
CCN(c1ccccc1)S(=O)(=O)c1ccc(OC)c(NC(=O)C2CCC2)c1,-17%,·,·,·
SMILES,SARS PLP yeast,NS1 function inh,Pf growth 48h,Pf growth 96h
CN(C)c1ccc(/C=C/C(=O)c2ccccc2)cc1[N+](=O)[O-],3%,-12%,106%,9.3µM*
COC(=O)c1ccc(/C=C/C(=O)c2ccc(OC)c(OC)c2)cc1,-17%,-18%,10µM*,?
Cc1ccc(-n2nc3c(=O)n(CCCC(=O)NCc4ccccc4Cl)nc(C)c3c2C)cc1,-2%,8%,?,2.6µM*
CCc1ccc(NC2=CC(=O)C(=O)c3ccccc32)cc1,-2%,·,0.083µM*,0.074µM*
C[C@@H](C(=O)NCCc1c[nH]c2ccccc12)[C@H]1C[C@]1(C)[C@H](NC(=O)OCc1ccccc1)c1ccccc1,1%,28%,13µM*,9.3µM*
CCOC(=O)Nc1ccc2c(c1)N(CCCN(C)C)c1ccccc1CC2,-16%,-14%,?,13µM*
COCCCN(C(=O)Cc1coc2cc(C)c(C)cc12)c1c(N)n(Cc2ccccc2)c(=O)[nH]c1=O,6%,·,?,?
Cc1sc2ncnc(Sc3nnnn3-c3ccc(Cl)cc3)c2c1C,-6%,-5%,8.3µM*,?
CCC1=C(OC(=O)N(CC)CC)N2C(=O)OC(=NCc3ccccc3)[C@]2(C)[C@H]2C1=CC[C@H]1C(=O)N(CC(=O)OC)C(=O)[C@H]12,2%,-7%,8.3µM*,9.3µM*
COc1cc(/C=C2\SC(=O)NC2=O)ccc1Oc1ccc([N+](=O)[O-])cc1[N+](=O)[O-],6%,·,?,91%
CCCCNC(=O)c1c(N)n(/N=C/c2ccccn2)c2nc3ccccc3nc12,-5%,?,25%,1.5µM*
Cc1cccc2cc(C#N)c(NCCNS(=O)(=O)c3ccc4c(c3)OCCO4)nc12,0%,-34%,-15%,5.2µM*
CC(C)(C)c1[nH]nc2c1C(Cc1ccccc1)C(C#N)=C(N)O2 (stereo unspecified),4%,-1%,10µM*,-22%
Cc1ccc(NC(=O)c2ccc(Nc3ccccc3F)nc2)cc1,-8%,9%,68%,5.9µM*
Cc1cccc(CSc2nc3[nH]ncc3c(=O)[nH]2)c1,4%,·,21%,3%
O=C(NCCCCNCCCNC(=O)c1ccccc1)c1ccccc1,-1%,·,·,·
COc1ccc(OC)c(CC(NC(C)=O)C(=O)NC2CCN(c3c(Cc4ccccc4)c(C)nc4ncnn34)CC2)c1 (stereo unspecified),22%,-6%,?,?
O=C(/C=C/c1ccccc1Cl)c1ccc(O)cc1,-8%,-68%,52%,?
O=C(O)c1nc(-c2ccccc2)n(-c2cccc(C(F)(F)F)c2)n1,1%,·,0%,?
CN(C)CC(CCC(CN(C)C)C(=O)c1ccccc1)C(=O)c1ccccc1 (stereo unspecified),-3%,-35%,6.6µM*,13µM*
Cc1nonc1OC(C)CNc1ccc([N+](=O)[O-])cc1 (stereo unspecified),-14%,-10%,3.7µM*,24%
CCCC1c2c(ccc3ccccc23)Oc2ccc3ccccc3c21,·,-11%,·,·
CCN(CC)CCC(=O)N1c2ccccc2CCc2ccc(NC(=O)OC(C)C)cc21,-1%,2%,?,?
